Experimental data reported in ChEMBL document CHEMBL3988442, “University of Dundee, Small-Polar-MMV Screening Library” (2021).
The campaign covered roughly 38,000 compounds. About 1,200 (3.2%) showed an effect of 50% or more. The median lay at about -58%. Only a selection was taken, and strong results are over-represented in it overall.

The compounds below were run on Plasmodium falciparum (assay: Calibr Malaria Delayed Death Assay SOP). Conditions: concentration 4.99e-06 (unit not given; other assays of the set use mol/L).
Type: functional, organism-based
Set-up: scale not given: in the data most compounds retested in dose-response had high values

SMILES	Percent Effect
O=C(Nc1cccnc1)NC1CCN(c2ccccc2OC(F)F)C1 (centres undefined)	16.84%
CC(Cn1cncn1)NCCN1CCc2ccccc21 (centres undefined)	-79.84%
O[C@@H]1CN(Cc2cc(Cl)cc3cccnc23)C[C@@H]1O	-71.8%
CC(C)C[C@H](NC(=O)Cn1ccc2c(Cl)cccc21)C(=O)O	-50.44%
FC(F)(F)C1CN(Cc2cccc(OCc3ccccn3)c2)CCO1 (centres undefined)	-40.76%
N[C@@H](C(=O)N1CCN(c2ccccc2Cl)C(=O)C1)c1ccccc1	-16.48%
CC(C)n1c2ccccc2c2c1cc(C(=O)O)n2C(=O)N(C)C	-103.4%
CN(Cc1cc(F)cc2cccnc12)CC1CCN(CCO)CC1	84.26%
Cc1ccccc1C(Nc1ncnc2c1CCNC2)c1ccccc1 (centres undefined)	22.99%
CN(C)[C@@H]1CCN(c2ncc(F)cn2)[C@H]1Cc1ccccc1.O=C(O)C(F)(F)F.O=C(O)C(F)(F)F	88.46%
Cc1noc([C@H]2COC[C@H]3CN(C(=O)Cc4cccs4)C[C@H]32)n1	-60.46%
Cn1cc(I)c(C(=O)NC2CCCCC2)n1	-69.52%
CCn1cnnc1CNC(=O)N1CCN(CC(C)C)CC1	-55.6%
Cc1nc(N(C)C)nc2c1COCC21CCN(C(=O)C2CC2)C1 (centres undefined)	-124.4%
COC[C@H](C)Nc1cc(C)c2ccc(SC)cc2n1	74.39%
Cc1ccc2nc(CN3CCCCC3CCn3cccn3)cn2c1 (centres undefined)	-67.34%
CC(C)CCN1CCC2(CCCN(c3nncs3)C2)C1.O=C(O)C(F)(F)F (centres undefined)	-67.46%
CCOC(C)C(=O)N1CCN(S(C)(=O)=O)CC1 (centres undefined)	-95.85%
CCCN1CCN(CC(O)c2ccc(OC(F)(F)F)cc2)CC1 (centres undefined)	42.81%
COc1cccc(N2CCN(Cc3ccc4ccn(C)c4c3)CC2=O)c1	-24.12%
O=C1CCNc2ccccc2CN1Cc1ccco1	-58.24%
O=C(O)C(F)(F)F.O=C(O)C(F)(F)F.c1cnc(N2CC3(CCN(Cc4ccncc4)C3)C2)nc1	-113.7%
CC(C)[C@@H]1CN(C(=O)C2(c3ccccc3)CCN(C)CC2)C[C@H]1N(C)C	83.06%

SMILES	Percent Effect
O=C(CN1C[C@H]2CC[C@@H]1CN(Cc1ccccn1)C2)NCc1cccs1	67.17%
N#Cc1ccc(OC[C@]23COC[C@H]2CN(Cc2ccccn2)C3)nc1	-50.77%
COc1ccccc1OC1CCN(Cc2ccc(N(C)C)nc2)CC1	-79.91%
Cc1nc[nH]c1-c1nccn1CCN1CCCOC1=O	-113%
Cc1nc(C)c2c(n1)CCN(Cc1nccn1C)CC2.O=C(O)C(F)(F)F	-117.5%
Cc1ccc(CN(CCN(C)C)C(=O)Nc2ccc(C)c(C#N)c2)s1	40.03%
COc1ccc(C(N)=O)cc1NCc1nc(-c2cccs2)oc1C	-37.05%
CCc1oc(C(=O)N[C@@H]2c3ccccc3C[C@@H]2O)cc1CN1CCCC1	-27.56%
COCCN(C)C[C@@H]1CN(C(=O)c2ccc(SC)cc2)C[C@@H]1CO	-5.304%
CN(C)CC(C)(C)CN1CCC(c2ccnc(-c3cccc(O)c3)c2)C1 (centres undefined)	69.12%
O=C(O)C(F)(F)F.O=C(O)C(F)(F)F.c1cc2c(cc1CN1CC[C@H]3CO[C@H](CN4CCCC4)[C@H]3C1)OCO2	77.9%
COCCN(Cc1cccs1)c1nc(CCN)nc2ccccc12	61.62%
CC(C)CC(NC(=O)c1ccn(C)c(=O)c1)c1ccccc1 (centres undefined)	-106.6%
Fc1ccc(CN2Cc3nccn3CC(CN3CCOCC3)C2)cc1.O=C(O)C(F)(F)F.O=C(O)C(F)(F)F (centres undefined)	-18.4%
CN(C)CCN1CCOCC12CCN(C(=O)C1CC1)CC2.O=C(O)C(F)(F)F.O=C(O)C(F)(F)F	-16.92%
CN1C(=O)C[C@H]2[C@H]1CCN2Cc1cccc(C#N)c1.O=C(O)C(F)(F)F	-78.57%
O=C(c1ccoc1)N1CCC2(CCCN(c3ncc(F)cn3)C2)C1 (centres undefined)	-22.39%
O=S(=O)(NCCN1CC=CC1)c1cncc(Cl)c1	-138.1%
CC(C)Nc1ncnc2c1CCN(C(=O)NCc1cccc(F)c1)CC2	-3.86%
CCN1CCC(CNC(=O)NCc2cc(-c3ccc(C)cc3)no2)C1 (centres undefined)	-139.2%
Cn1cc(CN2CC[C@H]3O[C@H](C(=O)NC4CC4)CC[C@H]32)c2ccccc21.O=C(O)C(F)(F)F	22.79%
O=C(O)C(F)(F)F.O=C(O)C(F)(F)F.c1coc(CN2C[C@@H]3OCCN(CC4CCCO4)[C@@H]3C2)c1 (some centres undefined)	-57.01%
COc1cc(OC)c(C2CC(=O)Oc3cc(C)[nH]c(=O)c32)c(OC)c1 (centres undefined)	-23.56%

SMILES	Percent Effect
CC(C)(O)CSCCNC(=O)c1ccc(F)cc1Cl	-61.07%
Cc1ncc(CN2CCCC(c3cc(C(N)=O)[nH]n3)C2)s1 (centres undefined)	-114.1%
CC1c2ncc(COCC3CC3)n2CCN1C(=O)c1ccnnc1 (centres undefined)	2.24%
CCC[C@@H]1CN(C(=O)c2cc3ccccc3cc2O)C[C@H]1N(C)C	51.44%
CC(C)N1CCC2(CC1)C(=O)N(c1cccnc1)c1ccc(F)cc12.Cl	64.31%
Cc1nc(C(=O)Nc2cccnc2)c(C(C)C)s1	-80.98%
Cc1noc(C(C)C)c1C(=O)NCC(c1ccsc1)N(C)C (centres undefined)	17.17%
COC(=O)c1ccc(N2CCN(CC(=O)NC(N)=O)C(C)C2)cc1 (centres undefined)	-25.15%
O=C(NCCc1cc(F)ccc1F)NC(CO)c1ccccc1 (centres undefined)	-122.1%
COc1c(CNC2CCc3cc(F)ccc32)c(C)nn1C.Cl (centres undefined)	26.33%
Cc1nc2ccccc2nc1CN1CCCC1Cn1cccn1 (centres undefined)	67.78%
Cc1ccc2nc(C3CCCN3C(=O)c3cc(=O)[nH]c(=O)[nH]3)[nH]c2c1 (centres undefined)	-24.73%
CCS(=O)(=O)N1CCC2(CN(C(=O)c3cn(C)cn3)C2)C1	-95.83%
O=C(NC1CCCN(CCCc2ccccc2)C1)C1=CCCCC1 (centres undefined)	-1.379%
COCCN(C)C[C@@H]1CN(C(=O)C(C)(C)c2ccccc2)C[C@@H]1CO	29.59%
COc1cc(N2C[C@H]3CCC[C@@H](CN4CCOCC4)[C@H]3C2)ncn1.O=C(O)C(F)(F)F	-88.21%
CC(=O)c1c(C)nn(CC(=O)Nc2ccc(F)cc2)c1C	-45.58%
COc1ccc(CN2CC[C@H](O)[C@@H]2Cc2cnn(C)c2)cc1.O=C(O)C(F)(F)F	-6.903%
Cc1ccc(NC(=O)Nc2cnc(N3CCN(C)CC3)nc2)cc1	58.27%
O=C1CC(c2cccs2)c2sc(C(=O)O)c(-c3ccccc3)c2N1 (centres undefined)	-70.62%
CC[C@H]1CN2CC[C@H]1C[C@@H]2CNCc1ccc(OC)cc1	6.891%
CC(C)OCCC(=O)NCC(c1c(F)cccc1F)N(C)C (centres undefined)	-18.53%
Cn1cc(CNCCNC(=O)Cc2ccccc2)c(-c2cccnc2)n1	7.378%

SMILES	Percent Effect
Cc1ccc(N2CCC3(CCC(=O)N3Cc3ccncc3)CC2)nn1.O=C(O)C(F)(F)F	-132.1%
CCn1nc(C)c2nc(C)nc(NC3CCCC3)c21	-48.65%
CCN1CCOC(CNCc2ccccn2)C1 (centres undefined)	-142.7%
Cc1ncnc2c1CCN(C(=O)Cc1ccccn1)CC2.O=C(O)C(F)(F)F	-129.8%
COCCN1CCCC(c2nccnc2Nc2nc(C)cs2)C1 (centres undefined)	-10.08%
CCC(=O)N1CCC2(CC1)C(=O)N(C)CCN2Cc1csc(C)n1.O=C(O)C(F)(F)F	-46.93%
CCN(CC)C(=O)COc1nc(C(C)C)no1	-177.8%
O=C(NCc1ccco1)c1cc(N2CC[C@@H](O)C2)ccn1	-225.7%
Cc1ccc(S(=O)(=O)Cc2nnc(C)n2C)cc1	-134.3%
Cc1cc(NS(=O)(=O)c2cccs2)ccc1-n1cccc1C(=O)O	-24.74%
Cc1ccc(CNCC2CCCN2c2cccnn2)s1 (centres undefined)	44%
O=C(C1CC2(CCNCC2)CN1)N1CCN(c2ccccc2)CC1 (centres undefined)	-125.3%
CC(CC(=O)c1ccco1)NC(=O)c1ccon1 (centres undefined)	-111.2%
Cn1cc(N2CC3(CCN(Cc4ccccc4)CC3)OCC2=O)cn1.O=C(O)C(F)(F)F	-75.76%
Cc1n[nH]cc1CNCC1(c2ccc3c(c2)OCO3)CCOCC1.Cl	-41.06%
COc1ccc(CN2C[C@@H](CN(C)C)[C@@H](CO)C2)c(Cl)c1OC	-21.55%
CC(=O)N1CCN(C(=O)Nc2ccc(Cl)cc2)[C@H]2CS(=O)(=O)C[C@H]21	-18.79%
CN(C)S(=O)(=O)N1CCCC(c2cccc(Cc3ccccc3F)n2)C1 (centres undefined)	-73.25%
COc1ccc(OC)c(-n2nnnc2SCC2CCCN(C)C2)c1 (centres undefined)	41.34%
O=C(CCCNCc1ccc(Cl)c2cccnc12)NC1CC1	8.752%
